Shown are actives, neighbours in structure and some others; about 7.5% of the full set was active somewhere.
Luc counter – Kinase-Glo luciferase inhibition (counter-screen) | Potency, µM (titrated, usually from 38.3 µM), for the others: at the highest dose activity change, negative = inhibition, most hits filed as inhibitors | AID 1379 | Kinase-Glo luciferase, ATP luminescence, 8 min | hit rate 0.28% among 200,000; further: on the % scale 0 is the no-effect control and ±100 the full control effect; nearly all actives have a fitted effect of over 60% in size
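Inhibition of Kinase-Glo luciferase light generation was assessed at 10 uM ATP in pH 7.2 imidazole buffer, with luminescence measured after eight minutes at ambient temperature.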
NPC1 promoter act – NPC1 promoter activation. Huh7 NPC1 promoter luciferase reporter, 24 h. Potency, µM (series often up to 9.22 µM), inactives show at the top dose activation, actives largely listed as activators. hit rate 2.4% among 320,000. AID 485313; further: % of control where 0% means no effect; nearly all actives have a fitted effect of over 60% in size
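Cells: Huh7 expressing luciferase under the NPC1 promoter, 1500/well. Seeded 2 h, compound added, incubated 24 h at 37 °C. Luciferase reagent, 10 min ambient, then luminescence.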
SMN2 splice up – increases expression of the SMN2 splice variant | Potency, µM (highest dose often 46.1 µM), for the others: at the highest dose activity change, positive = activation, most hits filed as activators | HEK293 SMN2-luciferase splicing reporter, luminescence, 30-36 h | hit rate 2.8% among 210,000; further: % of control where 0% means no effect; nearly all actives have a fitted effect of over 55% in size
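HEK293 cells carry an SMN2 minigene-luciferase reporter in which exon 7 inclusion puts luciferase in frame. Cells were seeded at 2000 cells/well, attached for 10-12 hours, then exposed to compounds for 30-36 hours at 37C before ONE-Glo luminescence.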
Rab9 promoter act – activators of Rab9 promoter; Huh7 Rab9 promoter-luciferase reporter, luminescence, 24 h; Potency, µM (doses to about 9.22 µM), for the others: at the top dose activation, negative = inhibition, actives largely listed as activators; hit rate 2.8% among 320,000; AID 485297; further: % of control where 0% means no effect; nearly all actives have a fitted effect of over 60% in size
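Huh7 cells stably carrying Rab9 promoter–luciferase reporter, plated 1500 cells/well, compound added after 2 h and incubated 24 h at 37 °C; luciferase luminescence then read after 10 min with detection reagent.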
FLuc modulator – firefly luciferase modulation, counter-screen for miR-21 project; Potency, µM (titrated, usually from 57.5 µM), for inactives: at the highest dose activity change, negative = inhibition, most hits filed as inhibitors; AID 588342; P08659; hit rate 6.9% among 360,000; purified FLuc, Km substrates, luminescence inhibition;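 further: plate controls were vehicle for no effect and reference inhibitor for full effect; nearly all actives have a fitted effect of over 55% in size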
Target sequence (P08659 whole entry, looked up): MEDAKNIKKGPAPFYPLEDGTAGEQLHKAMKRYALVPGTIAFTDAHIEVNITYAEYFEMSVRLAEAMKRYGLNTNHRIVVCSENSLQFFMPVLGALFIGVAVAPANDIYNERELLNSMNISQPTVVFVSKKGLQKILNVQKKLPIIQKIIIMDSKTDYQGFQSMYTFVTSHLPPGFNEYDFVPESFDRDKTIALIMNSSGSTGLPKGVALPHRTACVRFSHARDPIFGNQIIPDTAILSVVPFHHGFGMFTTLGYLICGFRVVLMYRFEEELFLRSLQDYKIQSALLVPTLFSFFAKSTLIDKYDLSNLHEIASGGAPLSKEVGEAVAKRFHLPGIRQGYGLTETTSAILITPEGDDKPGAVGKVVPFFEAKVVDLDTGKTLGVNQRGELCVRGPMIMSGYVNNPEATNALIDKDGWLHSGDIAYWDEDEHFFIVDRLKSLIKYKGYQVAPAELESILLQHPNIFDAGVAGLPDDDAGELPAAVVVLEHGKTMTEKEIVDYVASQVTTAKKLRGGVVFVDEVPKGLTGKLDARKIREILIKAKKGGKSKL
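Purified P. pyralis luciferase, 10 nM final, with Km-level 10 uM D-luciferin and 10 uM ATP in 50 mM Tris acetate pH 7.5, 10 mM Mg acetate, 0.01% Tween-20, 0.05% BSA; 6-point qHTS titration about 60 µM downward; luminescence read.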
ELG1 genotox – inducers of genotoxicity in HEK293T ELG1-luciferase cells | HEK293T ELG1-luciferase reporter, luminescence, 16 h | Potency, µM (series often up to 46 µM), inactives show at the highest dose activity change, positive = activation, most hits filed as activators | hit rate 1.3% among 330,000 | AID 504466; further: % of control where 0% means no effect; nearly all actives have a fitted effect of over 60% in size
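After overnight (16 hr) compound treatment at 37 °C, ELG1-luciferase HEK293T cells were lysed with ONE-Glo; luminescence quantified 30 min later at room temperature.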
Starred values were filed as active, the others as inactive; ? = inconclusive; . = not tested or not shown; [ ] = remark or other dose. The call rests on the fitted dose curve; in most records, active means well fitted curve in the direction sought with a large enough effect; inconclusive means small, poorly fitted or top-dose-only effect, or another doubt; inactive means no such curve, though single readings can be large; an effect the other way counts as inactive or inconclusive. Potency means the concentration at half of the fitted maximal effect.

SMILES | Luc counter | NPC1 promoter act | SMN2 splice up | Rab9 promoter act | FLuc modulator | ELG1 genotox
CCCC12CN3CC(C)(CN(C1)C3c1ccc(OCc3ccccc3)cc1)C2=O (stereo not given) | . | . | -1.7% | . | -6.4% | .
CCCN1C(=O)C(=O)c2cc(C)ccc21 | . | . | . | . | . | 18.0%
N#C/C(=C/c1ccc(N2CCCC2)c([N+](=O)[O-])c1)c1nc2ccccc2[nH]1 | -1.7% | ? | 7.7% | ? | 6.01µM* | 3.4%
COc1n[nH]c(C(=O)NCc2ccccc2)c1[N+](=O)[O-] | -2.0% | -1.1% | 6.0% | -0.3% | ? | 0.2%
N/C(=N\N=C\c1ccc(O)cc1)c1nonc1N | ? | 3.16µM* | 15.8µM* | 3.55µM* | 10.7µM* | ?
CCOc1ccc(NC(=O)CN(C)C(=O)c2cccc3ccccc23)cc1OCC | . | -3.2% | . | -4.8% | 2.8% | 0.2%
N#Cc1cc2c(nc1S(=O)(=O)Cc1ccccc1)CCCC2 | -4.7% | 4.1% | -3.2% | 15.1% | -2.1% | -0.8%
O=[N+]([O-])c1ccc2cn(-c3ccccc3)nc2c1 | -9.5% | ? | 17.8µM* | 2µM* | 9.53µM* | ?
O=C(Nc1ccc2oc(-c3ccccc3)nc2c1)c1ccc2ccccc2c1 | . | . | -9.0% | . | 2.8% | .
O=C(O)/C=C/c1ccc(OCc2cccc(F)c2)cc1 | 4.1% | 1.0% | . | -2.0% | 16.9µM* | 26.2%
Cc1cc(=O)n(-c2ccc3ccccc3n2)[nH]1 | -5.9% | 7.7% | 20.9% | 0.2% | ? | ?
CC(C)Nc1cc(C(C)(C)C)nc2c(-c3ccccc3)cnn12 | . | ? | . | 2.82µM* | 10.7µM* | ?
CNc1ccc(/C=C2\CSc3ccccc3C2=O)cc1[N+](=O)[O-] | -20.8% | 10.3% | -50.7% | 14.0% | 0.757µM* | ?
CCCOc1ccc(C(=O)Nc2cccc(NC(=O)c3cccc(Cl)c3)c2)cc1 | . | . | 29.5% | . | 12µM* | .
CC(=O)Cn1nnc2sc3c(c2c1=O)CCC(C(C)(C)C)C3 (stereo not given) | -2.0% | 3.55µM* | 21.0% | 2.82µM* | 21.3µM* | 3.3%
Cc1ccc(/C=C/C(=O)Nc2ccccc2C(N)=O)cc1 | -21.7% | 2.82µM* | 3.55µM* | 1.41µM* | 0.849µM* | ?
CC(=O)N/N=c1\sc2ccccc2n1C | 1.5% | -4.0% | 2.2% | 21.5% | 2.4% | -7.1%
O=C(CSc1nnc2ccccn12)Nc1ccc2c(c1)OCCO2 | . | ? | . | 2.51µM* | ? | ?
Cc1cccc(C2NC(=O)c3c(sc(C)c3C)N2)c1O (stereo not given) | -6.2% | 15.8% | -1.5% | 0.4% | ? | -0.5%
Nc1nn2c(-c3ccccc3)cc(=O)[nH]c2c1N=Nc1ccc(O)cc1 | -11.9% | -1.6% | -44.1% | -0.6%[1.84 µM] | 6.75µM* | -10.9%
Cc1c(C(=O)N2C[C@@H](C)O[C@@H](C)C2)oc2c(F)cccc12 | . | ? | . | ? | 15.1µM* | ?
O=C(Nc1ccc(Oc2ccc(C(=O)O)c(C(=O)O)c2)cc1)c1cccs1 | -0.4% | -2.4% | . | -5.7% | 21.3µM* | 2.4%
N#Cc1ccccc1COC(=O)c1ccc2c(c1)OCO2 | . | ? | . | ? | ? | 14.5%
COc1cccc(C(=O)CSc2nccn2C)c1 | . | 1.58µM* | . | 2.51µM* | 16.9µM* | ?
CCn1nnc2sc3c(c2c1=O)CCC(C)C3 (stereo not given) | -3.3% | ? | -5.4% | ? | 13.5µM* | 15.1%
SMILES | Luc counter | NPC1 promoter act | SMN2 splice up | Rab9 promoter act | FLuc modulator | ELG1 genotox
CC(=O)n1nc(-c2ccc(Cl)cc2)nc1NCc1ccco1 | 2.3% | ? | . | 2.82µM* | -4.7% | 20.6µM*
COc1ccc(OCCOc2ccccc2[N+](=O)[O-])cc1 | -4.2% | ? | ? | ? | 16.9µM* | ?
C(=C/c1nccc2c1[nH]c1ccccc12)/c1ccc2c(c1)OCO2 | -14.2% | ? | 11.4% | 26.9% | 3.01µM* | ?
Cc1cccc(C(=O)NCCC(=O)Nc2ccc(F)c([N+](=O)[O-])c2)c1 | . | 0.3% | . | -2.5% | 4.3% | 0.0%
CCCOC(=O)c1ccc(NC(=O)COC)cc1 | 17.8% | 2.3% | 0.5% | 6.4% | ? | ?
Cc1ccc(NC(=O)CC(C)S(=O)(=O)c2ccc3c(c2)NC(=O)CO3)cc1Cl (stereo not given) | . | . | . | . | 2.1% | .
CCN1C(=O)/C(=C2/Sc3ccccc3N2CC)S/C1=N\c1ncn[nH]1 | 1.0% | -5.0% | -27.0% | -6.3% | 0.6% | -10.3%
COc1ccc(/C=N/Nc2cc(C)nc(N)n2)cc1 | -6.3% | 11.4% | ? | 7.2% | 19µM* | 17.4%
COc1ccc(CCC(=O)NC2CC(=O)N(c3ccc(C)cc3)C2)cc1 (stereo not given) | . | . | . | . | -5.7% | .
c1ccc(-c2cc(-c3ccc(N4CCOCC4)cc3)nc3ccccc23)cc1 | 3.3% | 0.7% | -6.6% | -0.7% | 15.1µM* | 9.2%
Cc1cccc(Cn2cc(SCC(=O)Nc3nccs3)c3ccccc32)c1 | 1.8% | ? | 8.8% | ? | -13.2% | 4.11µM*
CCCN(CCC)C(=O)c1c2c(nc3ccccc13)C(=O)N(C1CCCCC1)C2 | . | . | . | . | 0.6% | .
CCSc1nnc(NC(=O)c2cnccn2)s1 | -2.6% | 8.4% | 19.0% | -0.8% | 2.3% | 9.4%
CCCNC(=O)COCc1cc(-c2ccc(F)cc2)on1 | . | . | . | . | -6.9% | .
COc1ccc2[nH]cc(CCNC(=O)c3cnn(-c4ccccc4Cl)c3C3CCN(C(=O)OC(C)(C)C)CC3)c2c1 | . | . | . | . | -2.2% | .
Cc1nc2ccc(-c3nc4ccc(N)cc4[nH]3)cc2[nH]1 | -17.7% | ? | . | ? | 4.78µM* | -2.9%
COc1ccc(Cc2noc(-c3ccccc3)n2)cc1OC | 4.2% | -2.2% | -32.1% | -4.4% | -10.0% | -0.1%
